# Pf growth 48h – inhibits P. falciparum growth in the first generation, 48 h. Potency, µM (series often up to 28.7 µM), inactives show at the top dose activity change, negative = inhibition, most hits filed as inhibitors. P. falciparum luciferase growth in erythrocytes, 48 h. hit rate 5.9% among 310,000
#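 Firefly luciferase activity from engineered P. falciparum reports growth; inhibitors lower the luminescent signal. Cultures contained 2% hematocrit erythrocytes at 0.1% final parasitemia.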
# Pf growth 96h – P. falciparum growth inhibition at 96 hours | P. falciparum luciferase reporter growth, 96 h | Potency, µM (titrated, usually from 28.7 µM), for inactives: at the highest dose activity change, negative = inhibition, usual class: inhibitors | hit rate 6.9% among 320,000
#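 P. falciparum expressing integrated firefly luciferase grown in erythrocytes (2% hematocrit, 0.05% parasitemia final) with compounds for 96 hours at 37 C, 5% CO2. Growth inhibition read as loss of luminescence after adding luciferase detection reagent.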
# AMA1 RON2 block – disrupts binding of P. falciparum AMA1 to RON2; AID 720542; Potency, µM (doses to about 58.2 µM), without a hit: at the top dose activity change, negative = inhibition, usual class: inhibitors; AlphaScreen AMA1-biotinylated RON2 peptide binding; hit rate 0.2% among 360,000;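 note: 0% = vehicle wells and -100% = peptide control; nearly all actives have a fitted effect of over 45% in size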
#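 AMA1 (3D7) with his tag at 25 nM final met compounds first, then biotinylated RON2 peptide at 25 nM; detection used donor plus acceptor beads, 10 µg/mL apiece, read by AlphaScreen after 30 min at room temperature.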
# HCV inhibitor – HCV inhibition; Huh7.5.1 HCVcc-Cre infection, luciferase reporter, 44 h; Potency, µM (highest dose often 41.8 µM), for the others: top-dose activity change, negative = inhibition, actives largely listed as inhibitors; hit rate 3.4% among 340,000
#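 Luciferase read-out (15 sec integration) after a 15 min room-temperature substrate step quantifies HCVcc-Cre infection. Cells, 1,000 per well, had compound added 4 h post-plating, then virus at ~0.5 moi, and were cultured 44 h.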
# Active calls of the source: *; ? = inconclusive; . = no result shown; ! = not active in a repeat; [ ] = another dose, or the depositor's remark. Hits are enriched below; roughly 11% of the tested compounds scored in any of these assays. Calls come from the whole dose curve; as a rule, active = well fitted curve in the direction sought with a large enough effect; inconclusive = small, poorly fitted or top-dose-only effect, or another doubt; inactive = no such curve, though single readings can be large; an effect the other way counts as inactive or inconclusive. Unless noted, % is set by controls: 0 for no effect and ±100 for the full control effect; potency is the fitted concentration of half-maximal effect.
SMILES,Pf growth 48h,Pf growth 96h,AMA1 RON2 block,HCV inhibitor
CC(C)(C)c1cc(NCCCn2ccnc2)n2ncc(-c3ccccc3)c2n1,?,?,52%,?
Cc1ccc(NC(=S)c2nc3ccccc3s2)cc1,101%,87%,10µM*,-21%
CC(C)Oc1ccc(C(CCNCc2ccc(O)cc2)c2ccccc2)cc1 (stereo unspecified),1.2µM*,1.2µM*,-2%,?
CCOC(=O)C1(CCCc2ccccc2)CCN(CC(O)CO)CC1 (stereo unspecified),?,?,-4%,?
O=C(c1cc(F)ccc1F)C1CCCN(C(=O)c2ccc(F)cc2Cl)C1 (stereo unspecified),-13%,1.2µM*,-5%,?
CCn1c(C)nc2cc(C(=O)N/N=C(\C)c3ccccc3O)ccc21,21%,-6%,109%,10µM*
O=C(c1ccco1)N1CCN(Cc2cc(=O)c(OCc3ccccc3)co2)CC1,31%,?,17%,19%
CN(C)C1CCN(Cc2cc(COCc3ccccc3)c3cccnc3c2O)C1 (stereo unspecified),0.83µM*,?,.,.
Cc1cc(F)ccc1NC(=S)NC1CCCC1,?,-11%,-12%,-13%
COc1cc(-c2[nH]ncc2CN2CCN(c3cccc(C)n3)CC2)cc(OC)c1OC,9.3µM*,4.1µM*,-5%,11µM*
O=C(Cc1cccc(NC(=O)C2CCCN(C(=O)C3CCCCC3)C2)c1)Nc1cccc(C(=O)N2CCCCC2)c1 (stereo unspecified),.,.,-4%,-20%[8.37 µM]
O=C(C1CCN(S(=O)(=O)c2ccc(-n3cnnn3)cc2)CC1)N1CCCCC1,18%,-28%,5%,-38%
COc1cccc(-c2nc(CS(=O)CC(=O)NCc3ccc4c(c3)OCO4)c(C)o2)c1 (stereo unspecified),.,-19%,5%,-19%
COC(=O)[C@@]1(Cc2ccc(OC)cc2)[C@H]2c3cc(C(=O)N4CCCC4)n(CCc4c[nH]c5ccc(O)cc45)c3C[C@H]2CN1C(=O)c1ccccc1,1µM*,2.1µM*,.,0%[8.37 µM]
CC(=O)OC1(C)C=Cc2ccccc2C1=NS(=O)(=O)c1ccccc1 (stereo unspecified),.,.,-17%,.
COc1ccc(Cl)cc1NC(=O)CC(C)c1ccccc1 (stereo unspecified),.,.,20%,8.9µM*
COc1ccc(CC2=CC(=O)c3ccccc3C2=O)cc1,?,6%,?,22µM*
Cc1cc(C)cc(NC(=O)c2cc(C)nc3ccccc23)c1,?,12µM*,29%,-21%
Cc1ccc(S(=O)(=O)N(C)c2ccc(OC(C)C(=O)N3CCCC3)cc2)cc1C (stereo unspecified),12µM*,?,-1%,23%
C=CC[C@H](CC(=O)NCCO)C(=O)N[C@@H](COC(=O)[C@@H](CC=C)CC(=O)OC(C)(C)C)Cc1c[nH]c2ccccc12,.,.,-7%,13%
O=C(CSc1ncnc2c1cnn2-c1ccc(F)cc1)NC1CCCC1,49%,36%,54%,6.3µM*
O=C(O)CCC(NS(=O)(=O)c1ccc(-c2ccccc2)cc1)C(=O)O (stereo unspecified),.,?,-14%,16%
Cc1ccc(C(=O)N[C@@H](C)CN2C3=NC[C@H](Cc4ccccc4)N3C[C@H]2Cc2ccc(O)cc2)cc1Br,2.1µM*,1.3µM*,-13%,-8%
CCOC(=O)c1c(NC(C)=O)sc2c(O)cccc12,.,10%,1%,10%
COc1ccc(N2CCN(S(=O)(=O)CCNC(=O)COc3ccc(Cl)cc3)CC2)cc1,7%,?,-9%,-3%
SMILES,Pf growth 48h,Pf growth 96h,AMA1 RON2 block,HCV inhibitor
CN(Cc1ccccc1)CC(O)COc1ccc(CNCCc2ccncc2)cc1 (stereo unspecified),5.2µM*,-47%,0%,13µM*
CC(C)C[C@H]1COc2cc(N3CC[C@H](O)C3)ccc2S(=O)(=O)N1,.,.,4%,.
COc1ccc(/C=C/C(=O)NC(CCSC)C(=O)O)cc1 (stereo unspecified),19%,?,43%,7%
O=C(NCC1CCCO1)C(c1cccs1)N(C(=O)c1ccc(-c2ccccc2)[nH]1)C1CCCC1 (stereo unspecified),10µM*,?,5%[2.32 µM],-28%
COc1cccc2c1C(=O)c1c(O)c3c(c(O)c1C2=O)C[C@@](O)(C(C)=O)C[C@@H]3O[C@H]1C[C@H](N)[C@H](O)[C@H](C)O1,0.37µM*,0.59µM*,7%,6.3µM*!
CC1C(=O)N2CCCc3cc(NC(=O)C(=O)NCCCc4ccccc4)cc1c32 (stereo unspecified),12µM*,?,-26%,?
CC1CCCN(S(=O)(=O)c2ccc(NC(=O)CN3C(=O)NC(C)(c4ccccc4)C3=O)cc2)C1 (stereo unspecified),?,-22%,12%,-10%
CCCCNc1c([N+](=O)[O-])cc(C(=O)O)cc1[N+](=O)[O-],8%,-3%,-11%,46%
Cc1[nH]c2ccc(C(=O)Nc3ccncc3)cc2c1C,?,12µM*,2%,11µM*
ClC(CCN1CCN(Cc2ccccc2)CC1)c1ccccc1 (stereo unspecified),.,.,2%,-10%
CNc1nc(OC)nc(N2CCOCC2)n1,12%,-8%,-4%,12%
Cc1cccc(NC(=O)NCCc2c[nH]c3ccccc23)c1,-1%,37%,-24%,-2%
CCc1c(C)sc2nc3c(C(=O)N4CCOCC4)cc(C(=O)c4cc(F)ccc4O)cn3c(=O)c12,?,2.1µM*,-12%,?
O=C(NCc1ccccc1F)c1ccc(S(=O)(=O)N2CCCC2)cc1,.,.,4%,.
Cc1cc(S(=O)(=O)N2CCCCC2CCNC(=O)C(=O)NC2CC2)ccc1F (stereo unspecified),-16%,?,7%,-1%
CCN(CC)Cc1cc(Nc2c3ccccc3nc3c4ccccc4n(C)c23)cc(CN(CC)CC)c1O,.,.,11µM*,?
CNc1cncc(-c2ccc(F)cc2F)n1,.,.,0%,.
Cc1ccc2c(C)c(C(=O)N3CCCC(C(N)=O)C3)oc2c1C (stereo unspecified),49%,?,4%,-5%
COc1ccc(-c2oc(NC(=O)CCl)c(C#N)c2-c2ccc(OC)cc2)cc1,.,9.3µM*,-1%,-25%
Cn1cccc1CNCC(O)c1ccccc1 (stereo unspecified),?,35%,-17%,1%
C[C@H](CO)N1C[C@H](C)[C@@H](CN(C)C(=O)Nc2ccc3c(c2)OCO3)Oc2ccc(NS(=O)(=O)c3ccc(F)cc3)cc2C1=O,.,.,11%,0%
Cc1cc(C)c(S(=O)(=O)N2CCCCC2CCNC(=O)C(=O)NC2CC2)c(C)c1 (stereo unspecified),9.3µM*,?,3%,7%
CC(=O)OCCCCCCCCCCC[N+]1(C)CCCCC1,?,45%,-7%,14%
CCCc1nc2ccccc2c(=O)n1-c1ccc(C(=O)OCC)cc1,-16%,3%,-8%,23%
CCOC(=O)c1cnc(-n2[nH]c(C)cc2=O)[nH]c1=O,-3%,?,1.6µM*,17%
